We go through 25 compounds from PubChem BioAssay (NCATS).

Values without a mark were called inactive. How the calls were made is not given here. Bounds are passed on as bounds.
Potency means the concentration at half of the fitted maximal effect.

This assay concerns HIV-1 nucleocapsid protein NCp7 (binding to TG oligonucleotide). In words: HIV Nucleocapsid (AID 346).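 Further: potency is for inhibitors that block NC binding and lower polarization.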 As to conditions: HIV-1 NC / fluorescein-TGTGTGTG probe, fluorescence polarization. A digest of the protocol: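 Fluorescence polarization readout: labelled TG4xF oligo (10 nM) with 100 nM nucleocapsid protein, high-salt (250mM NaCl) Hepes pH 7.5 buffer containing zinc and fresh reducing agents. Compounds added by pin tool; incubation 1 hr, room temperature.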
(In general: Fluorescence polarisation rises when a labelled molecule tumbles more slowly, as on binding a larger partner.)
In the case of `CN(C)c1ncc2ncc(=O)n(C3CC3)c2n1`, the Potency was above 20 µM.
The same measure for `COCCn1c(=O)c(-c2ccccc2)nc2cnc(Oc3ccc(OC)cc3)nc21`: above 20 µM; for `O=c1c(-c2cc(F)cc(F)c2)nc2cnc(N3CCNCC3)nc2n1Cc1ccc(F)cc1`: above 20 µM; for `COc1ccc(Oc2ncc3nc(-c4cccs4)c(=O)n(Cc4cccs4)c3n2)cc1`: above 20 µM.
For the compound `Cc1noc(C)c1C(=O)N1CCC[C@@]2(CCN(Cc3ccc(C#N)cc3)C2)C1`, the Potency was above 20 µM.
The same measure for `O=c1c(-c2cccc(F)c2)nc2cncnc2n1C1CC1`: above 20 µM; for `O=C(c1cc(C(F)(F)F)cc(C(F)(F)F)c1)N1CCC2(CCCN(Cc3ccncc3)C2)CC1`: above 20 µM.
Next, `Cc1cccc(CNc2ccnc(-c3ccc(C(=O)N(C)C)cc3)n2)c1`: above 20 µM; `CN1CCN(c2ncc3nc(-c4ccccc4)c(=O)n(CCc4ccccc4)c3n2)CC1`: above 20 µM.
For the compound `COc1ncc2nc(-c3ccc(Cl)cc3)c(=O)n(CCC#N)c2n1`, the Potency was above 20 µM.
The same measure for `O=S(=O)(c1ccccc1)N1CCC2(CC1)CN(C(c1ccccc1)c1ccccc1)C2`: above 20 µM.
Turning to `CC(=O)NCCNc1ncnc2ccc(-c3ccoc3)cc12`, the Potency was above 20 µM.
The same measure for `Cc1nc2cnc(Oc3ccccc3)nc2n(-c2ccccc2)c1=O`: above 20 µM; for `COCC(=O)N1CCC[C@@]2(CCN(C(c3ccccc3)c3ccccc3)C2)C1`: above 20 µM; for `O=C(c1cnccn1)N1CCC2(CC1)CN(c1cccc(-c3ccccc3)c1)C2`: above 20 µM.
The same measure for `Cc1noc(C)c1-c1cc(N(C)C)ncn1`: above 20 µM; for `COC(=O)N1CCC2(CC1)CN(C(=O)Nc1cccc(C#N)c1)C2`: above 20 µM.
As to `CS(=O)(=O)N1CCC2(CCN(c3cccc(-c4ccccc4)c3)CC2)CC1`, the Potency was above 20 µM.
The same measure for `COc1ccc(Oc2ncc3nc(-c4ccc(Cl)cc4)c(=O)n(C[C@H]4CCCO4)c3n2)cc1`: above 20 µM.
The same measure for `N#Cc1ccc(CN2CCCC3(CCN(C(=O)c4cccc(F)c4)CC3)C2)cc1`: above 20 µM; for `CN(C)c1ncnc2ccc(-c3ccc4c(c3)OCO4)cc12`: above 20 µM.
On to `CN1CCN(c2ncc3nc(-c4ccc(Cl)cc4)c(=O)n(C4CC4)c3n2)CC1`, for which the Potency is above 20 µM.
Consider `N#Cc1ccc(CN2CCCC3(CCN(S(=O)(=O)c4ccccc4)CC3)C2)cc1`, for which the Potency was above 20 µM.
Next, `Cc1ccccc1-c1nccc(Nc2ccc(F)cc2)n1`: above 20 µM; `COCC(=O)N1CCC2(CC1)CCN(C(=O)Nc1cccc(C#N)c1)CC2`: above 20 µM.
